In all, about 2,500 compounds went through this assay and about 1,100 (44%) were called active. So high a share suggests a set chosen from earlier hits. This is one part of the list. A number with no mark means an inactive call.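 How the source made its calls: active means inhibition above 50% at 4 µM in the single-point screen; inactive means inhibition of 50% or less.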
Assay: blockers of TNF-a NF-kB luciferase induction – cell-based, HEK293T NF-kB-Luc, luminescence, selectivity assay for NOD1/NOD2 signaling inhibitor project, primary screen (AID 1852)
Settings: TNF-a induced, 14 h, at 4 µM, active compounds read high

| SMILES | inhibition |
| --- | --- |
| CC(/C=C/c1ccccc1)=N/NC(=O)c1cccc(Br)c1 | 13.3% |
| COc1cc(F)ccc1CN1CCC(C(=O)Nc2ccc(Oc3ccccc3)nc2)CC1 | 57% (active) |
| CCCCCCCCn1c2c(c(=N)c3ccccc31)CCC2 | 74.7% (active) |
| O=S1(=O)C=C(Sc2nc3ccccc3s2)c2ccccc21 | 82.7% (active) |
| COc1ccc(CCNc2oc(COc3ccccc3Cl)nc2C#N)cc1OC | 11.6% |
| Cc1ccc(-c2c(C#N)c(N)n3c(nc4ccccc43)c2C#N)cc1 | 33.8% |
| Cc1ccc(C)c(-n2[nH]c3c4c(ccc3c2=O)C(=O)c2ccccc2C4=O)c1 | 58.4% (active) |
| CCCn1c(SCC(=O)Nc2nc3c(s2)CCCC3)nc2c1c(=O)n(C)c(=O)n2C | 71.4% (active) |
| Nc1[nH]n2c(=O)cc(-c3ccccc3)nc2c1N=Nc1ccc2c(c1)OCO2 | 50.6% (active) |
| CC1=CC(C)(C)Nc2ccc(OC(=O)CN3C(=O)C4CCCCC4C3=O)cc21 (stereo unspecified) | 42.7% |
| Oc1c(Cl)cc(Cl)c2cccnc12 | 102% (active) |
| Cc1cc(C(=O)CCl)c(C)n1-c1cccc(S(=O)(=O)N2CCOCC2)c1 | 52.4% (active) |
| Cc1ccc(NC(=O)CN(c2ccc(Cl)cc2)S(=O)(=O)c2cc([N+](=O)[O-])ccc2Cl)c(C)c1 | -17.7% |
| CCn1c(SCC(=O)N2CCC(C)CC2)nc2c(c1=O)SCC2 | 1.5% |
| Cc1sc2ncnc(N3CCN(S(=O)(=O)c4ccc(Br)cc4)CC3)c2c1C | 29.2% |
| O=C(Nc1cccc(NC(=O)c2ccc(-c3cccc(Br)c3)o2)c1)c1ccco1 | -15.4% |
| Cc1ccc(C2=NOC(=O)/C2=C\C=C\c2ccccc2)cc1 | 94.8% (active) |
| COc1ccc(CCNc2ncnc3sccc23)cc1OC | 60.1% (active) |
| COCCNC(=S)N(CCc1c(C)[nH]c2ccc(C)cc12)Cc1cc(OC)c(OC)c(OC)c1 | 19.3% |
| Clc1ccc(CSc2nnc(-c3ccncc3)o2)cc1 | 60.2% (active) |
| CCOC(=O)c1csc(Nc2nc3ccc(F)cc3s2)n1 | 106% (active) |
| COc1ccc2c(c1)c(=O)oc1c(C)c(OCc3ccc(C(=O)O)cc3)ccc12 | 34.1% |

| SMILES | inhibition |
| --- | --- |
| Cc1cccc(C2=NC(C(F)(F)F)(C(F)(F)F)c3c(n(-c4ccc(F)cc4)c(=O)[nH]c3=O)N2)c1 | -13.7% |
| Cc1ccc(/C=C2/SC(=S)N(c3ccc(S(=O)(=O)Nc4nccs4)cc3)C2=O)cc1 | 21% |
| Nc1ccc(C(=O)OCC(=O)N2CCc3ccccc3C2)cc1[N+](=O)[O-] | 31.9% |
| CC(=O)N1CCCc2cc(S(=O)(=O)N3CCCC(C(=O)N4CCN(c5cccc(Cl)c5)CC4)C3)ccc21 (stereo unspecified) | 57.4% (active) |
| O=C(CCl)Nc1c(C(=O)Nc2ccc3c(c2)OCCO3)oc2ccccc12 | -69.2% |
| C(=N\Nc1nc2ccccc2s1)/c1ccccn1 | 105% (active) |
| CN(C)S(=O)(=O)c1cccc(NC(=S)Nc2cccc3cnccc23)c1 | 62.5% (active) |
| COc1ccc(CCNC(=S)N2CCC(Cc3ccccc3)CC2)cc1OC | 47.4% |
| CCN1CCN(Cc2ccc(NC(=O)c3ccc(C)c(NC(=O)c4ccno4)c3)cc2C(F)(F)F)CC1 | -16.6% |
| CC(C)(C)OC(=O)N[C@@H](Cc1ccccc1)c1nnc(S(=O)(=O)Cc2cccc(F)c2)o1 | -10.8% |
| Cc1cc2c(NCc3ccccc3)ncnc2s1 | 42.6% |
| N#Cc1ccsc1NC(=O)c1cccc([N+](=O)[O-])c1 | 20.9% |
| CCN1/C(=C/c2ccc3cc(C)ccc3[n+]2CC)Sc2cc(C)ccc21 | 48.9% |
| O=C(Nc1nnc(-c2ccc3c(c2)CCCC3)o1)c1ccccc1 | 106% (active) |
| COc1ccc(C)cc1NC(=O)CSc1ccc(-c2ccccn2)nn1 | 82.9% (active) |
| CCOc1cccc(/C=C/c2ccc3cccc(O)c3n2)c1O | 4.2% |
| C=CCNC(=S)N/N=C(\C)c1ccccn1 | 111% (active) |
| Cc1cc([N+](=O)[O-])ccc1-c1ccc(/C=N/NC(=O)c2ccc(Br)o2)o1 | -0.2% |
| Cc1c(OCC(=O)N2CCN(c3ccccc3)CC2)ccc2c3c(c(=O)oc12)CCCC3 | 14.2% |
| CCOc1cc(/C=C2\C(=N)N3N=C(S(C)(=O)=O)SC3=NC2=O)ccc1OCCOc1cccc(OC)c1 | -31.3% |
| O=C(N/N=C/c1ccc(O)cc1O)c1ccncc1 | 28.2% |
| C=CC[n+]1c(-c2ccc(Cl)cc2Cl)csc1Nc1ccc(NC(C)=O)cc1 | 64% (active) |

| SMILES | inhibition |
| --- | --- |
| O=C(Nc1ccc(-c2nc3ncccc3o2)cc1)c1ccc([N+](=O)[O-])o1 | 27.5% |
| COC(=O)c1cccc2c1-c1ccccc1/C2=N/O | 67.3% (active) |
| CCCCCCCCCn1ccc(=N)cc1 | 76.4% (active) |
| COC(=O)/C=C\C(=O)Nc1cccc([N+](=O)[O-])c1 | 28.4% |
| CC(C)(C)C1C/C(=C/c2ccccn2)C(=O)/C(=C/c2ccccn2)C1 (stereo unspecified) | 103% (active) |
| Cc1ccccc1-c1nc(CS(=O)(=O)CC(=O)NCCc2ccccc2)c(C)o1 | 10% |
| Cc1cc(=O)n(C)c(=O)n1CCCCOc1ccc([N+](=O)[O-])cc1 | 24.7% |
| O=C(CCl)N(c1ccccc1)c1ccccc1 | 63.7% (active) |
| Cc1cccc(CS(=O)(=O)c2ncc(Cl)c(C(=O)Nc3ccc(F)cc3)n2)c1 | 43% |
| COc1ccccc1-c1nc(C#N)c(N2CCN(c3cccc(Cl)c3)CC2)o1 | -20.8% |
| CCc1ccc(S(=O)(=O)Nc2ccc(O)c3ccccc23)cc1 | 36.3% |
| Cc1ccc(NC(=O)CCC(=O)N/N=C/c2ccccc2O)cc1 | 58.1% (active) |
| S=C(NCCc1ccc(Cl)cc1)Nc1ccc(Cl)cc1Cl | -10.9% |
| N#Cc1ccc(C(=O)Nc2nc(-c3cccs3)c(C(=O)C(F)(F)F)s2)cc1 | 70% (active) |
| O=C(N/N=C\c1c(O)ccc2ccccc12)c1cncc(Br)c1 | 54.9% (active) |
| Cc1ccc(-c2nn(-c3ccccc3)cc2NC(=O)CCl)cc1 | -28.6% |
| CCCn1c(NC(=O)c2ccc(Cl)c(S(=O)(=O)N3CCCC3)c2)nc2ccccc21 | 24.9% |
| CC(C)(C)CC(=O)Nc1ccc(S(=O)(=O)N2CCCC2)cc1 | 15.8% |
| COc1ccc(CN(C)C(=O)c2cc(-c3ccc(C)cc3C)nc3ccccc23)c(OC)c1OC | -3.9% |
| O=C(NCCc1ccccc1F)c1ccc2c(c1)OCCO2 | 80.8% (active) |
| CCOc1ccc(OCCN2C(=O)NC3(CCCc4ccccc43)C2=O)cc1 (stereo unspecified) | 18.7% |
| Cc1cc(C(=O)COc2cccnc2[N+](=O)[O-])c(C)n1Cc1cccs1 | 38.6% |

| SMILES | inhibition |
| --- | --- |
| CC(C)(C)NC(=S)N/N=C/c1cc(Br)c(O)c(Br)c1 | 34.5% |
| CCc1ccc(NC(=O)c2cnc(N3CCN(c4ccccn4)CC3)c3ccccc23)cc1 | 78.3% (active) |
| COc1ccc(C2C(C(=O)N3CCOCC3)CCC(=O)N2c2ccc(OC)cc2)cc1 (stereo unspecified) | 17.2% |
| O=C(NC1CCCCC1)C(c1cccnc1)N(C(=O)CCl)c1cccc(Cl)c1 (stereo unspecified) | 75.7% (active) |
| O=C(CSc1nc2ccccc2c(=O)[nH]1)Nc1ccccc1C(F)(F)F | 21.5% |
| O=S1(=O)Nc2c(ccc3cccnc23)-c2ccccc21 | 104% (active) |
| O=C(CN1CCN(c2ccccn2)CC1)Nc1cccc(Br)c1 | 13.8% |
| CC(C)(C)C(=O)Nc1ccc(NC(=O)c2ccco2)nc1 | 98.2% (active) |
| COc1ccc(C(=O)c2c(C(F)(F)F)oc3c2C(=O)c2ccccc2C3=O)cc1OC | 102% (active) |
| O=C(c1[nH]ncc1-c1ccc(Cl)cc1)C1CO1 (stereo unspecified) | 12.8% |
| COc1ccc(NC(=O)/C(Cl)=C(/Cl)S(=O)(=O)Cc2ccc(C)cc2)cn1 | 108% (active) |
| CC(=O)c1cccc(NC(=O)/C=C/c2ccc([N+](=O)[O-])s2)c1 | 99.5% (active) |
| O=C(CCl)c1cc2c3c(c1)CC(=O)N3CCC2 | 90.7% (active) |
| COc1ccc(-c2cc(=O)oc3c(C)c(O)ccc23)cc1 | 91.8% (active) |
| CC[C@@]1(O)C(=O)OCc2c1cc1n(c2=O)Cc2cc3c(N)cccc3nc2-1 | 88.3% (active) |
| Cc1nonc1C(=O)N/N=C/c1ccc([N+](=O)[O-])o1 | 46% |
| COc1ccccc1N1CCN(c2ncnc3sc(C)c(-c4ccccc4)c23)CC1 | 26.9% |
| CCCS(=O)(=O)c1nnnn1-c1cccc(OC)c1 | 76.1% (active) |
| CCN1/C(=C/C=C/C=C/C=C/c2sc3ccccc3[n+]2CC)Sc2ccccc21 | 62.2% (active) |
| COc1cccc(NC(=O)CSc2nc3ccccc3c(=O)n2C)c1 | 12.1% |

— PubChem BioAssay AID1852 (Sanford-Burnham Center for Chemical Genomics, 2009)
